# Results from PubChem BioAssay (EPA / NIEHS).
# The source holds several records for some structures; these can differ, active in one and inactive in another. Calls of active or inactive are those of the source. Rule for the calls: active = hit-call score of the fitted dose curve at least 0.9, where 1 is the maximum; inactive = score below 0.9.
# Assays:
# [1] = BSK_hDFCGF_SRB: Viability Assessment in the BioMAP Diversity Plus: hDFCGF Assay (AID 2283061); details: primary human foreskin fibroblasts;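 note: cells exposed to compound for 24 h before the read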
# How it was run: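 SRB-based viability read on primary human skin fibroblasts at 24 h: TCA fixation, 0.1% dye, 560 nm. Gain or loss of signal is fitted against the DMSO negative control.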
# [2] = read-out: TIMP metallopeptidase inhibitor 1 (TIMP1), TIMP1 (gene 7076); test: BSK_hDFCGF_TIMP1: BioMAP Diversity Plus: hDFCGF Assay for TIMP metallopeptidase inhibitor 1 (TIMP1) Biomarker Activity (AID 2283062); details: primary human foreskin fibroblasts; actives raise or lower the signal
# How it was run: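 Bidirectional curve fitting against DMSO baseline yielded this endpoint, based on ELISA detection of TIMP-1 in primary human foreskin fibroblasts exposed to compound for 24 h.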
# [3] = read-out: Monokine induced gamma interferon (MIG), CXCL9 (gene 4283); test: BSK_hDFCGF_MIG: BioMAP Diversity Plus: hDFCGF Assay for Monokine induced gamma interferon (MIG) Biomarker Activity (AID 2283063); details: primary human foreskin fibroblasts; actives raise or lower the signal
# How it was run: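 Endpoint derived by bidirectional fitting relative to DMSO; MIG quantified via ELISA in primary human foreskin fibroblasts harvested 24 h after dosing.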
# [4] = read-out: Matrix Metallopeptidase 1 (MMP1), MMP1 (gene 4312); test: BSK_hDFCGF_MMP1: BioMAP Diversity Plus: hDFCGF Assay for Matrix Metallopeptidase 1 (MMP1) Biomarker Activity (AID 2283064); details: primary human foreskin fibroblasts; actives raise or lower the signal
# How it was run: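 Primary human foreskin fibroblasts in the hDFCGF system were dosed with test chemical, and MMP1 was measured by ELISA 24 h later. Values come from bidirectional curve fitting against the DMSO baseline.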
# [5] = read-out: Vascular cell adhesion molecule 1 (VCAM1), VCAM1 (gene 7412); test: BSK_hDFCGF_VCAM1: BioMAP Diversity Plus: hDFCGF Assay for Vascular cell adhesion molecule 1 (VCAM1) Biomarker Activity (AID 2283065); details: primary human foreskin fibroblasts; actives raise or lower the signal;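 for AC50: VCAM-1 protein level quantified by ELISA after 24 h chemical exposure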
# How it was run: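 Measured after 24 h chemical treatment of primary human skin fibroblasts, VCAM-1 was detected by ELISA and concentration-response analysed in both directions versus DMSO vehicle.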
# [6] = read-out: Plasminogen activator inhibitor-1 (PAI1), SERPINE1 (gene 5054); test: BSK_hDFCGF_PAI1: BioMAP Diversity Plus: hDFCGF Assay for Plasminogen activator inhibitor-1 (PAI1) Biomarker Activity (AID 2283066); details: primary human foreskin fibroblasts; actives raise or lower the signal
# How it was run: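 PAI-1 levels, determined by ELISA, served as the endpoint in human foreskin fibroblast cultures exposed to compound for 24 h, with DMSO as baseline.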
# [7] = read-out: Interferon-gamma inducible Protein 10 (IP10), CXCL10 (gene 3627); test: BSK_KF3CT_IP10: BioMAP Diversity Plus: KF3CT Assay for Interferon-gamma inducible Protein 10 (IP10) Biomarker Activity (AID 2283068); details: primary human keratinocytes with fibroblasts; actives raise or lower the signal
# How it was run: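 KF3CT co-culture (keratinocytes + foreskin fibroblasts), 24 h compound, IP-10 by ELISA; bidirectional fit vs DMSO baseline.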
# [8] = BSK_KF3CT_SRB: Viability Assessment in the BioMAP Diversity Plus: KF3CT Assay (AID 2283069); details: primary human keratinocytes with fibroblasts;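 note: total protein by sulforhodamine B staining as a cytotoxicity measure; read 24 h after compound addition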
# How it was run: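 Human primary keratinocyte plus foreskin fibroblast co-culture exposed to chemicals for 24 h. Total protein measured by 0.1% sulforhodamine B staining after 10% TCA fixation, read at 560 nm; bidirectional fitting versus DMSO baseline.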
# [9] = read-out: Interleukin-1 alpha (IL1a), IL1A (gene 3552); test: BSK_KF3CT_IL1a: BioMAP Diversity Plus: KF3CT Assay for Interleukin-1 alpha (IL1a) Biomarker Activity (AID 2283070); details: primary human keratinocytes with fibroblasts; actives raise or lower the signal
# How it was run: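 Human keratinocyte plus foreskin fibroblast primary co-culture, sampled 24 h after chemical dosing. IL-1a measured by ELISA; responses fitted bidirectionally against DMSO baseline (negative control), so gain or loss of signal both count.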
# [10] = read-out: TIMP metallopeptidase inhibitor 2 (TIMP2), TIMP2 (gene 7077); test: BSK_KF3CT_TIMP2: BioMAP Diversity Plus: KF3CT Assay for TIMP metallopeptidase inhibitor 2 (TIMP2) Biomarker Activity (AID 2283071); details: primary human keratinocytes with fibroblasts; actives raise or lower the signal
# How it was run: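 Keratinocyte–fibroblast co-culture, 24 h exposure; TIMP-2 ELISA, DMSO-normalised bidirectional fit. Parallel SRB (0.1%, TCA-fixed, 560 nm) total-protein staining gauges cytotoxicity.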
# [11] = read-out: Transforming growth factor beta 1 (TGFb1), TGFB1 (gene 7040); test: BSK_KF3CT_TGFb1: BioMAP Diversity Plus: KF3CT Assay for Transforming growth factor beta 1 (TGFb1) Biomarker Activity (AID 2283072); details: primary human keratinocytes with fibroblasts; actives raise or lower the signal
# How it was run: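 Signal changes in either direction, relative to DMSO, define activity here. TGF-b1 is read by ELISA from a human keratinocyte-fibroblast co-culture 24 h post-dose.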
# [12] = read-out: C-C motif chemokine 2 (Homo sapiens) (UniProt P13500); test: BSK_KF3CT_MCP1: BioMAP Diversity Plus: KF3CT Assay for Monocyte Chemoattractant Protein 1 (MCP1/CCL2) Biomarker Activity (AID 2283073); details: primary human keratinocytes with fibroblasts; actives raise or lower the signal
# How it was run: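 Biomarker MCP-1 is measured by ELISA in primary human keratinocytes co-cultured with foreskin fibroblasts, 24 h after chemical treatment; DMSO serves as the negative control and activity baseline.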
# [13] = read-out: Matrix Metallopeptidase 9 (MMP9), MMP9 (gene 4318); test: BSK_KF3CT_MMP9: BioMAP Diversity Plus: KF3CT Assay for Matrix Metallopeptidase 9 (MMP9) Biomarker Activity (AID 2283074); details: primary human keratinocytes with fibroblasts; actives raise or lower the signal;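 for AC50: MMP9 protein level quantified by ELISA in the co-culture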
# How it was run: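 Keratinocyte plus foreskin fibroblast human primary skin co-culture was dosed with chemical and MMP-9 was quantified by ELISA 24 h later. Bidirectional curve fitting used DMSO as negative control and activity baseline.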
# [14] = read-out: urokinase plasminogen activator (uPA), PLAU (gene 5328); test: BSK_KF3CT_uPA: BioMAP Diversity Plus: KF3CT Assay for urokinase plasminogen activator (uPA) Biomarker Activity (AID 2283075); details: primary human keratinocytes with fibroblasts; actives raise or lower the signal
# How it was run: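 Human keratinocyte plus foreskin fibroblast primary co-culture exposed to chemical for 24 h. uPA levels were quantified by ELISA, and activity was fitted bidirectionally against a DMSO negative-control baseline.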
# [15] = read-out: CD40, CD40 (gene 958); test: BSK_LPS_CD40: BioMAP Diversity Plus: LPS Assay for CD40 Biomarker Activity (AID 2283076); details: primary human HUVEC with PBMC; actives raise or lower the signal
# How it was run: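 Using a multiplexed primary human co-culture (umbilical vein endothelium plus PBMC), CD40 was read by ELISA 24 h after dosing, with cytotoxicity tracked by sulforhodamine B staining of parallel cultures and activity fitted bidirectionally versus DMSO.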
# [16] = read-out: E-selectin (Homo sapiens) (UniProt P16581); test: BSK_LPS_Eselectin: BioMAP Diversity Plus: LPS Assay for Eselectin Biomarker Activity (AID 2283077); details: primary human HUVEC with PBMC; actives raise or lower the signal
# How it was run: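 Dose chemical onto LPS-driven HUVEC/PBMC co-culture; after 24 h, run ELISA for E-selectin; fit up- and down-going responses relative to DMSO control.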
# [17] = read-out: Interleukin-8 (IL8), CXCL8 (gene 3576); test: BSK_LPS_IL8: BioMAP Diversity Plus: LPS Assay for Interleukin-8 (IL8) Biomarker Activity (AID 2283078); details: primary human HUVEC with PBMC; actives raise or lower the signal
# How it was run: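 In this LPS system, chemical-treated human umbilical vein endothelium/PBMC co-cultures were harvested at 24 h for IL-8 ELISA.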
# [18] = BSK_LPS_SRB: Viability Assessment in the BioMAP Diversity Plus: LPS Assay (AID 2283079); details: primary human HUVEC with PBMC;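 note: total protein by sulforhodamine B absorbance as a cytotoxicity measure; measured one day after compound addition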
# How it was run: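 Cytotoxicity endpoint in human endothelial–PBMC co-culture: 24 h exposure, then SRB (0.1%) staining, 560 nm read.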
# [19] = read-out: Interleukin-1 alpha (IL1a), IL1A (gene 3552); test: BSK_LPS_IL1a: BioMAP Diversity Plus: LPS Assay for Interleukin-1 alpha (IL1a) Biomarker Activity (AID 2283080); details: primary human HUVEC with PBMC; actives raise or lower the signal
# How it was run: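 Primary human HUVEC and PBMC co-culture stimulated with LPS is dosed and harvested at 24 h. Both increases and decreases in ELISA-measured IL-1a are scored relative to DMSO.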
# [20] = read-out: Intercellular Adhesion Molecule 1 (ICAM1), ICAM1 (gene 3383); test: BSK_KF3CT_ICAM1: BioMAP Diversity Plus: KF3CT Assay for Intercellular Adhesion Molecule 1 (ICAM1) Biomarker Activity (AID 2283067); details: primary human keratinocytes with fibroblasts; actives raise or lower the signal
# How it was run: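 Bidirectional curve fitting against a DMSO baseline was applied to ICAM-1 ELISA signal from primary human skin co-cultures harvested 24 h after treatment, with SRB staining of parallel wells for overt cytotoxicity.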
# Sequence of E-selectin (Homo sapiens) (P16581 whole entry, looked up): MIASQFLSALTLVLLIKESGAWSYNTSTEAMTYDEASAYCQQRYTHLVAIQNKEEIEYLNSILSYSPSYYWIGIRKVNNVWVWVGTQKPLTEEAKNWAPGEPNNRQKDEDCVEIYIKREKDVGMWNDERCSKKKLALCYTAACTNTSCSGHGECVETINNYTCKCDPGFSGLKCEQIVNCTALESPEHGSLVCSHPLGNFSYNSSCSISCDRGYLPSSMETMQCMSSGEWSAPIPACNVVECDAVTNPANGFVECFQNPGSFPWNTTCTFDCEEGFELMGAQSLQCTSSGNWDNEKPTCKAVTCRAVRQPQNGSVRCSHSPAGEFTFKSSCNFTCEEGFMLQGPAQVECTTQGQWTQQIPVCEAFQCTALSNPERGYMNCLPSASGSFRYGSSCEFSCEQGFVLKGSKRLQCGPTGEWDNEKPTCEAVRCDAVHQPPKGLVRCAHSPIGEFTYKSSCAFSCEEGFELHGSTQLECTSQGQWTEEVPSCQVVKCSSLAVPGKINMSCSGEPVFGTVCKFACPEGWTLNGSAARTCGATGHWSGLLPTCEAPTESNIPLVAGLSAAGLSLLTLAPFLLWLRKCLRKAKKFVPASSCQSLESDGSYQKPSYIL
compound,measurement,setting,value
COc1cc(-c2ccc(N)c(OC)c2)ccc1N,outcome,[1],inactive
same,outcome,[2],inactive
same,outcome,[3],inactive
same,AC50,[4],20 µM (active)
same,outcome,[4],inactive
same,AC50,[5],19.2 µM (active)
same,outcome,[5],inactive
same,outcome,[6],inactive
same,outcome,[7],inactive
same,outcome,[8],inactive
same,outcome,[9],inactive
same,outcome,[10],inactive
same,outcome,[11],inactive
same,outcome,[12],inactive
same,outcome,[13],inactive
same,outcome,[14],inactive
same,outcome,[15],inactive
same,outcome,[16],inactive
same,outcome,[17],inactive
same,outcome,[18],inactive
same,outcome,[19],inactive
CC(=O)OC(c1ccccc1)C(Cl)(Cl)Cl (stereo not drawn),outcome,[1],inactive
same,outcome,[2],inactive
same,AC50,[3],36.7 µM (active)
same,outcome,[3],inactive
same,outcome,[4],inactive
same,outcome,[5],inactive
same,outcome,[7],inactive
same,outcome,[8],inactive
same,outcome,[9],inactive
same,outcome,[10],inactive
same,outcome,[12],inactive
same,outcome,[13],inactive
same,outcome,[14],inactive
same,outcome,[15],inactive
same,outcome,[16],inactive
same,outcome,[17],inactive
same,outcome,[18],inactive
same,AC50,[19],17.6 µM (active)
same,outcome,[19],inactive
O=C(OC1CCCCC1)c1ccccc1C(=O)OC1CCCCC1,AC50,[1],9.82 µM (active)
same,AC50,[2],14.3 µM (active)
same,AC50,[3],16.4 µM (active)
same,AC50,[4],20.9 µM (active)
same,AC50,[5],6.34 µM (active)
same,AC50,[6],12.3 µM (active)
same,outcome,[20],inactive
same,outcome,[7],inactive
same,outcome,[8],inactive
same,AC50,[9],15.3 µM (active)
same,AC50,[10],20.9 µM (active)
same,AC50,[11],2.62 µM (active)
same,outcome,[12],inactive
same,AC50,[13],9.72 µM (active)
same,outcome,[14],inactive
same,AC50,[15],15.5 µM (active)
same,AC50,[16],20.9 µM (active)
same,AC50,[17],20.9 µM (active)
same,AC50,[18],20.9 µM (active)
same,AC50,[19],20.9 µM (active)
COP(=S)(OC)Oc1ccc(S(=O)(=O)N(C)C)cc1,outcome,[1],inactive
same,outcome,[2],inactive
same,outcome,[3],inactive
same,outcome,[4],inactive
same,outcome,[5],inactive
same,outcome,[6],inactive
same,outcome,[7],inactive
same,outcome,[8],inactive
same,outcome,[9],inactive
same,outcome,[10],inactive
same,outcome,[11],inactive
same,outcome,[12],inactive
same,outcome,[13],inactive
same,outcome,[14],inactive
same,outcome,[15],inactive
same,outcome,[16],inactive
same,outcome,[17],inactive
same,outcome,[18],inactive
same,AC50,[19],0.0677 µM (active)
NC(=S)Nc1ccccc1,outcome,[1],inactive
same,outcome,[2],inactive
same,outcome,[3],inactive
same,outcome,[4],inactive
same,outcome,[5],inactive
same,outcome,[6],inactive
same,outcome,[7],inactive
same,outcome,[8],inactive
same,outcome,[9],inactive
same,outcome,[10],inactive
same,outcome,[11],inactive
same,outcome,[12],inactive
same,outcome,[13],inactive
same,outcome,[14],inactive
same,outcome,[15],inactive
same,outcome,[16],inactive
same,outcome,[17],inactive
same,outcome,[18],inactive
same,outcome,[19],inactive
